From PubChem BioAssay (NCI)
About 79,000 compounds went through this panel and 15% of them were active in at least one assay; those are over-represented in the sample as a whole. A number with no mark means an inactive call. Activity calls are given as the source filed them. Rule as the data show it: active = growth inhibition above about 70%; inactive = the rest.

Legend:
[1] = NCI Yeast Anticancer Drug Screen. Data for the rad50 strain (AID 155);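 also: 0% = growth of vehicle-only cultures of the same strain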; settings: S. cerevisiae rad50 strain growth inhibition, hits give high values
In short: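 Readout: growth inhibition relative to vehicle-treated cultures. Compound exposure was carried out in a genetically defined yeast strain deficient in DNA damage repair.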

[2] = NCI Yeast Anticancer Drug Screen. Data for the mec2-1 strain (AID 157); settings: S. cerevisiae mec2-1 strain, hits give high values
In short: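 Growth inhibition is read against vehicle-treated controls after compound exposure of the mec2-1 yeast strain, which is defective in DNA damage repair or cell cycle control.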

[3] = NCI Yeast Anticancer Drug Screen. Data for the sgs1 mgt1 strain (AID 161);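 also: 0% = growth of cultures given vehicle only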; settings: S. cerevisiae sgs1 mgt1 strain, hits give high values
In short: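 This yeast growth screen uses a strain with defined DNA-repair lesions; compound-treated growth is compared with vehicle-treated growth.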

[4] = NCI Yeast Anticancer Drug Screen. Data for the cln2 rad14 strain (AID 165);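 also: 0% = growth equal to vehicle treated cultures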; settings: S. cerevisiae cln2 rad14 strain, hits give high values
In short: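 Growth inhibition, relative to vehicle-treated controls, is the read-out. The test organism is a yeast strain with defined genetic alterations, cln2 rad14.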

[5] = NCI Yeast Anticancer Drug Screen. Data for the bub3 strain (AID 167); settings: S. cerevisiae bub3 mutant strain, hits give high values
In short: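 Readout: yeast growth inhibition, expressed relative to vehicle-only wells. The test organism is a mutant strain from a panel with lesions in DNA repair or checkpoint genes.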

[6] = NCI Yeast Anticancer Drug Screen. Data for the mlh1 rad18 strain (AID 175); settings: S. cerevisiae mlh1 rad18 strain growth inhibition, hits give high values
In short: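 Cells of a genetically altered yeast strain, deficient in DNA damage repair, were treated with compound. Their growth was then compared with that of vehicle-treated cultures to give inhibition.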

[7] = at 5.0 µM (retest, dose inferred, filed as 0.5)
[8] = at 50.0 µM (retest, dose inferred, filed as 5.0)

SMILES | growth inhibition [1, 7] | growth inhibition [1, 8] | growth inhibition ([1]; at 50.0 µM) | growth inhibition [2, 7] | growth inhibition [2, 8] | growth inhibition ([2]; at 50.0 µM) | growth inhibition [3, 7] | growth inhibition [3, 8] | growth inhibition ([3]; at 50.0 µM) | growth inhibition [4, 7] [%] | growth inhibition [4, 8] | growth inhibition ([4]; at 50.0 µM) | growth inhibition [5, 7] [%] | growth inhibition [5, 8] | growth inhibition ([5]; at 50.0 µM) | growth inhibition [6, 7] | growth inhibition [6, 8] | growth inhibition ([6]; at 50.0 µM)
Cc1cccc(N2CCN(CC(O)COc3ccc4ccccc4c3)CC2)c1 (configuration not stated) | -6% | -7% | 80.7% (active) | 13% | 18% | 72.1% (active) | -3% | 12% | 97.7% (active) | -4 | -6% | 60.1% | -5 | 4% | 41.1% | 26% | 28% | 90% (active)
COc1ccc2ccc(OC)c(C=O)c2c1 | -158% | -119% | 97.5% (active) | -50% | -111% | 10.2% | -65% | -60% | -1% | -63 | -58% | -28.2% | -67 | -74% | -25.6% | -144% | -107% | 63.5%
CSc1nc(COC(=O)NC(C)C)c(COC(=O)NC(C)C)n1-c1ccccc1 | -12% | 11% | -17.1% | 23% | 11% | 4.2% | -19% | -6% | -6.15% | 13 | 4% | 53.1% | 8 | 22% | -12.7% | -1% | -6% | 18.9%
CC(CN(C)C)C(/C=C/c1ccccc1)=N\NC(=O)c1ccccc1 (configuration not stated) | -14% | 3% | 3.15% | -7% | -7% | 13.1% | -4% | 3% | 3.05% | -11 | -4% | 3.15% | -3 | -11% | -18.4% | 2% | 11% | -3.6%
CCC(=O)OC1=C(Cl)C(=O)c2ccccc2C1=O | 2% | 98% (active) | 71.8% (active) | 4% | 99% (active) | 27.2% | 9% | 99% (active) | 63.8% | 2 | 98% (active) | 0.15% | 6 | 99% (active) | 34.5% | 14% | 98% (active) | 55.4%
Nc1ncnc2c1c(-c1ccccc1)cn2-c1ccccc1 | 38% | 78% (active) | 97.8% (active) | 31% | 58% | 97.3% (active) | 71% (active) | 93% (active) | 99% (active) | 20 | 53% | 95.2% (active) | 29 | 81% (active) | 95.8% (active) | 27% | 82% (active) | 98.5% (active)
CC1=NC(C)C(C)S1 (configuration not stated) | -1% | 3% | 9.45% | 0% | 0% | 5.5% | -1% | 1% | -2.5% | 4 | 0% | 16.1% | 3 | 3% | 55.9% | 2% | 4% | 12.7%
Cc1cn(C2OC(CO)C(O)C(O)C2N)c(=O)[nH]c1=O (configuration not stated) | 0% | -2% | 86.5% (active) | 3% | 10% | 70.3% (active) | 1% | 8% | 56.5% | -4 | 0% | 61.6% | -8 | -13% | 93.9% (active) | -4% | -3% | 92.5% (active)
O=C1C=CC(=O)N1c1ccc(Br)c(Cl)c1 | 101% (active) | 100% (active) | 68.7% | 100% (active) | 100% (active) | 87.8% (active) | 21% | 100% (active) | 80.3% (active) | 46 | 100% (active) | 24.2% | 37 | 100% (active) | 66.6% | 100% (active) | 100% (active) | 63.7%
